Test systems include SR leukemia; RPMI-8226 leukemia; OVCAR-8 ovarian; OVCAR-5 ovarian; OVCAR-4 ovarian; SK-OV-3 ovarian; IGROV1 ovarian; OVCAR-3 ovarian; HS 578T breast; NCI/ADR-RES ovarian; T-47D breast; BT-549 breast; MDA-MB-435 melanoma; SW-620 colon; MCF7 breast; HCT-116 colon; HCC-2998 colon; KM12 colon.
What all share (assay): NCI-60 one-dose screen, 48 h (100 = growth as untreated, 0 = no growth, -100 = all killed)
Holding throughout (conditions): 10 µM

The structures appear in SMILES notation. The panel holds about 83,000 compounds, 20% with a hit somewhere; the sample as a whole holds those more often.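 Percent growth is the endpoint: 0 to 100 indicates growth inhibition (40 means 60% inhibition), 0 means no net growth, and negative values indicate cell death.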 Unmarked numbers belong to inactive results. Activity calls are given as the source filed them. The calls were made as follows: active = growth percent below 10; inactive = the rest.

In the case of `Cc1nc2scc(-c3ccc(Cl)cc3)n2c(=O)c1CCN1CCOCC1`, the growth with SR leukemia was 81.4%; in the assay on RPMI-8226 leukemia, 93.5%; in the assay on OVCAR-8 ovarian, 104%; with OVCAR-5 ovarian, 116%; in the assay on OVCAR-4 ovarian, 95.1%; with SK-OV-3 ovarian, 94.1%. The growth was 79.2% in the assay on IGROV1 ovarian; 104% in the assay with OVCAR-3 ovarian; 106% in the assay on HS 578T breast; 108% in the assay with NCI/ADR-RES ovarian; 76.6% with T-47D breast; 103% in the assay on BT-549 breast. The growth in the assay with MDA-MB-435 melanoma is 95.8%; with SW-620 colon it was 105%; with MCF7 breast, 90.2%; in the assay on HCT-116 colon, 105%; in the assay with HCC-2998 colon, 106%; with KM12 colon it was 107%.
With `COc1cc(-c2nc3ccc(C)cc3[nH]2)ccc1OCC(=O)N=Nc1c(O)[nH]c2ccccc12`, the growth in the assay on SR leukemia is -36.7% (active); in the assay on RPMI-8226 leukemia it was -54% (active); with OVCAR-8 ovarian it was -72.8% (active); in the assay with OVCAR-5 ovarian it was -32.4% (active); in the assay with OVCAR-4 ovarian, -82.2% (active); in the assay on SK-OV-3 ovarian, -3.57% (active). Besides, the growth in the assay with IGROV1 ovarian is -27.4% (active); in the assay with OVCAR-3 ovarian it was -94.5% (active); in the assay on HS 578T breast, -46.8% (active); in the assay on NCI/ADR-RES ovarian, 87.5%; with T-47D breast, -61.2% (active); in the assay with BT-549 breast, 18.9%. Further, the growth in the assay with MDA-MB-435 melanoma is -52.6% (active); in the assay with SW-620 colon, -62.9% (active); with MCF7 breast it was -73.4% (active); in the assay on HCT-116 colon, -82.7% (active); in the assay with HCC-2998 colon it was -91.2% (active); with KM12 colon it was -79.4% (active).
On to `C[C@@H]1C(=O)N(C[C@H](Cc2ccccc2)NC(=O)OCc2ccccc2)[C@]1(Cc1ccccc1)C(=O)OCc1ccccc1`, for which the growth in the assay with SR leukemia was 35.2%; in the assay with RPMI-8226 leukemia it was 30.1%; in the assay on OVCAR-8 ovarian it was 40.7%; in the assay on OVCAR-5 ovarian it was 65.8%; in the assay on OVCAR-4 ovarian, 22.1%; with SK-OV-3 ovarian, 54.8%. Besides, the growth in the assay on IGROV1 ovarian was 69.5%; in the assay with OVCAR-3 ovarian it was 61.3%; in the assay with HS 578T breast it was 78.8%; in the assay on NCI/ADR-RES ovarian, 27%; in the assay with T-47D breast, 7.82% (active); in the assay with BT-549 breast it was 62.9%. In addition, the growth was 52% with MDA-MB-435 melanoma; 52.6% in the assay on SW-620 colon; 35% in the assay with MCF7 breast; 32.3% in the assay on HCT-116 colon; 71% with HCC-2998 colon; 26.6% in the assay on KM12 colon.
`COc1ccc(C2CC(c3ccc(-c4ccccc4)cc3)=NN2c2ccc(S(N)(=O)=O)cc2)cc1` (configuration not stated): the growth in the assay on SR leukemia is 80%; with RPMI-8226 leukemia it was 57.2%; with OVCAR-8 ovarian, 70.2%; in the assay on OVCAR-5 ovarian it was 90%; with OVCAR-4 ovarian it was 70%; with SK-OV-3 ovarian it was 79.5%. For the same molecule, the growth is 46.3% in the assay on IGROV1 ovarian; 89.9% in the assay on OVCAR-3 ovarian; 85.5% with HS 578T breast; 60.7% in the assay on NCI/ADR-RES ovarian; 52.5% in the assay with T-47D breast; 98.5% in the assay on BT-549 breast. Moreover, the growth in the assay on MDA-MB-435 melanoma was 76%; in the assay on SW-620 colon it was 81.1%; in the assay on MCF7 breast, 58.6%; in the assay on HCT-116 colon, 56.7%; with HCC-2998 colon, 58.2%; with KM12 colon it was 37.5%.
On to `COc1cc(/C=C/C(=O)c2cc(-c3ccc(F)cc3)ccc2O)cc(OC)c1OC`, for which the growth was 49.9% with SR leukemia; 7.24% (active) in the assay with RPMI-8226 leukemia; 66.7% with OVCAR-8 ovarian; 97.5% in the assay with OVCAR-5 ovarian; 68.3% in the assay with OVCAR-4 ovarian; 89.5% in the assay on SK-OV-3 ovarian. For the same molecule, the growth is 84.1% in the assay with IGROV1 ovarian; 82.4% in the assay on OVCAR-3 ovarian; 86% with HS 578T breast; 72.1% in the assay with NCI/ADR-RES ovarian; 42.1% in the assay with T-47D breast; 88% with BT-549 breast. Besides, the growth with MDA-MB-435 melanoma was 70.7%; in the assay on SW-620 colon it was 80.9%; in the assay on MCF7 breast, 68.6%; in the assay on HCT-116 colon, 60%; in the assay on HCC-2998 colon, 93.1%; with KM12 colon it was 86%.
As for `COc1ccc(/C(CS(=O)(=O)c2ccccc2)=N\O)cc1`, the growth in the assay with SR leukemia is 87%; in the assay with RPMI-8226 leukemia it was 101%; in the assay on OVCAR-8 ovarian, 103%; in the assay on OVCAR-5 ovarian, 104%; with OVCAR-4 ovarian, 99.4%; in the assay with SK-OV-3 ovarian it was 112%. In addition, the growth in the assay with IGROV1 ovarian is 109%; in the assay with OVCAR-3 ovarian, 125%; in the assay with HS 578T breast it was 104%; with NCI/ADR-RES ovarian, 115%; with T-47D breast it was 93.4%; with BT-549 breast, 102%. In addition, the growth in the assay on MDA-MB-435 melanoma was 94.1%; in the assay with SW-620 colon, 111%; in the assay with MCF7 breast, 94.6%; with HCT-116 colon, 125%; with HCC-2998 colon, 112%; in the assay on KM12 colon, 123%.
On to `CN1CCN(c2nc(-c3cccnc3)nc3sc4c(c23)CCCCCC4)CC1`, for which the growth with SR leukemia is 34.2%; in the assay with RPMI-8226 leukemia, 80.6%; in the assay on OVCAR-8 ovarian, 95.1%; in the assay on OVCAR-5 ovarian it was 104%; with OVCAR-4 ovarian it was 80.8%; in the assay with SK-OV-3 ovarian, 97.2%. Also, the growth with IGROV1 ovarian is 102%; in the assay on OVCAR-3 ovarian, 95.8%; in the assay on HS 578T breast it was 85.3%; in the assay with NCI/ADR-RES ovarian it was 89.3%; in the assay with T-47D breast, 77.4%; with BT-549 breast, 95.3%. The growth is 98.4% in the assay on MDA-MB-435 melanoma; 102% in the assay on SW-620 colon; 88.2% in the assay with MCF7 breast; 85.3% in the assay with HCT-116 colon; 56.7% with HCC-2998 colon; 100% in the assay with KM12 colon.
Take `Cc1ccc([P+](Cc2ccccc2)(c2ccccc2)c2ccccc2)cc1`: the growth in the assay on SR leukemia is -11.9% (active); in the assay on RPMI-8226 leukemia it was -32.1% (active); in the assay on OVCAR-8 ovarian it was 3.59% (active); in the assay on OVCAR-5 ovarian, 31.7%; in the assay with OVCAR-4 ovarian, 3.46% (active); in the assay on SK-OV-3 ovarian, 21.3%. Moreover, the growth is 0.953% (active) in the assay on IGROV1 ovarian; 19.2% in the assay on OVCAR-3 ovarian; 44.8% with HS 578T breast; 101% in the assay on NCI/ADR-RES ovarian; -3.45% (active) in the assay on T-47D breast; -4.96% (active) with BT-549 breast. Besides, the growth in the assay with MDA-MB-435 melanoma is 2.32% (active); in the assay on SW-620 colon, 24.4%; in the assay with MCF7 breast it was 9.62% (active); in the assay with HCT-116 colon, 4.1% (active); with HCC-2998 colon it was 21.6%; in the assay on KM12 colon, 8.34% (active).
Regarding `COc1ccc(Cn2cc3c(c2-c2ccccc2)CC(C)(C)c2cnoc2-3)cc1`, the growth with SR leukemia was 24.5%; in the assay on RPMI-8226 leukemia it was 32.2%; in the assay on OVCAR-8 ovarian it was 50.4%; in the assay with OVCAR-5 ovarian, 78%; in the assay on OVCAR-4 ovarian, 60.4%; in the assay with SK-OV-3 ovarian it was 20%. Also, the growth in the assay with IGROV1 ovarian is 44.6%; in the assay on OVCAR-3 ovarian, 6.6% (active); in the assay with HS 578T breast it was 9.84% (active); in the assay with NCI/ADR-RES ovarian it was 18.7%; with T-47D breast it was 30.7%; with BT-549 breast, 46.2%. The growth in the assay with MDA-MB-435 melanoma is -16.6% (active); with SW-620 colon, 13.6%; in the assay on MCF7 breast, 17.1%; in the assay on HCT-116 colon, 22.9%; in the assay with HCC-2998 colon, 77.4%; with KM12 colon, 29.1%.

The values are drawn from PubChem BioAssay (NCI).
